Data from PubChem BioAssay (NCI).
About 83,000 compounds went through this panel and 20% of them were active in at least one assay; those are over-represented in the sample as a whole.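 In brief: 96-well plates, 48 h treatment, single concentration, percent growth endpoint.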 Active and inactive are the calls of the source. Rule for the calls: active = growth percent below 10; inactive = the rest.

Tests used:
Assay in all cases: NCI-60 one-dose screen, 48 h (100 = growth as untreated, 0 = no growth, -100 = all killed)
EKVX NSCLC = conditions: 10 µM unless noted
SN12C renal = conditions: 10 µM unless noted
UO-31 renal = conditions: 10 µM unless noted
TK-10 renal = conditions: 10 µM unless noted
ACHN renal = conditions: 10 µM unless noted
CAKI-1 renal = conditions: 10 µM
A498 renal = conditions: 10 µM unless noted
CCRF-CEM leukemia = conditions: 10 µM unless noted
MOLT-4 leukemia = conditions: 10 µM unless noted
SR leukemia = conditions: 10 µM unless noted
RPMI-8226 leukemia = conditions: 10 µM unless noted
OVCAR-8 ovarian = conditions: 10 µM unless noted
OVCAR-5 ovarian = conditions: 10 µM unless noted
OVCAR-4 ovarian = conditions: 10 µM unless noted
SK-OV-3 ovarian = conditions: 10 µM unless noted
IGROV1 ovarian = conditions: 10 µM unless noted
HS 578T breast = conditions: 10 µM unless noted
NCI/ADR-RES ovarian = conditions: 10 µM unless noted
SK-MEL-2 melanoma = conditions: 10 µM unless noted
OVCAR-3 ovarian = conditions: 10 µM unless noted

Measured: growth

COc1cc2oc(-c3cccc(NC(=O)c4cc(NC(=O)[C@H](C)NC(=O)OC(C)(C)C)ccc4C)c3)cc(=O)c2c(OC)c1OC
inactive: EKVX NSCLC 85.4% | SN12C renal 69.5% | UO-31 renal 36.3% | TK-10 renal 89.1% | ACHN renal 61.9% | CAKI-1 renal 53% | A498 renal 61.9% | CCRF-CEM leukemia 62.4% | MOLT-4 leukemia 51.5% | SR leukemia 25.1% | RPMI-8226 leukemia 45% | OVCAR-8 ovarian 42.6% | OVCAR-5 ovarian 110% | OVCAR-4 ovarian 63.9% | SK-OV-3 ovarian 115% | IGROV1 ovarian 60.6% | HS 578T breast 38.2% | NCI/ADR-RES ovarian 87.3%

O=S(=O)(NC1CC2CCC1C2)c1ccc2c(c1)C(=NO)c1cc(S(=O)(=O)NC3CC4CCC3C4)ccc1-2 (stereo not drawn)
active: ACHN renal -95.4% | CAKI-1 renal -97.5% | CCRF-CEM leukemia -18.8% | SR leukemia -7.47% | RPMI-8226 leukemia -24.6% | OVCAR-4 ovarian -52.4% | IGROV1 ovarian -73.7%
inactive: SK-MEL-2 melanoma 98.1% | SN12C renal 34.6% | TK-10 renal 95.6% | A498 renal 89.4% | MOLT-4 leukemia 47.1% | OVCAR-8 ovarian 67% | OVCAR-5 ovarian 42.5% | SK-OV-3 ovarian 86.4% | HS 578T breast 86% | NCI/ADR-RES ovarian 63.7%

C=CCn1c(SCC(=O)Nc2cccc(C(=O)/C=C/c3ccc(Cl)cc3)c2)nc2ccccc2c1=O
inactive: EKVX NSCLC 99.5% | SN12C renal 86.2% | UO-31 renal 67.6% | TK-10 renal 96.4% | ACHN renal 90.6% | CAKI-1 renal 76.8% | A498 renal 78% | CCRF-CEM leukemia 96.6% | MOLT-4 leukemia 94% | SR leukemia 21% | OVCAR-8 ovarian 95% | OVCAR-5 ovarian 97.9% | OVCAR-4 ovarian 87.6% | SK-OV-3 ovarian 110% | IGROV1 ovarian 96.4% | HS 578T breast 87.3% | NCI/ADR-RES ovarian 91%
active: RPMI-8226 leukemia 9.15%

Nc1n[nH]c2cccc(C#Cc3cccc(NC(=O)c4cccc(OC(F)(F)F)c4)c3)c12
active: HS 578T breast 1.43%
inactive: EKVX NSCLC 91% | SN12C renal 39.7% | UO-31 renal 26.9% | TK-10 renal 97.1% | ACHN renal 31.7% | CAKI-1 renal 48.3% | A498 renal 56.4% | CCRF-CEM leukemia 76.2% | MOLT-4 leukemia 35.4% | SR leukemia 47% | RPMI-8226 leukemia 57.2% | OVCAR-8 ovarian 60.3% | OVCAR-5 ovarian 50.7% | OVCAR-4 ovarian 66.7% | SK-OV-3 ovarian 105% | IGROV1 ovarian 19.9% | NCI/ADR-RES ovarian 57.1%

CS(=O)c1nccc(-c2c(-c3ccc(F)c(OCCc4ccc(F)cc4)c3)nc3sccn23)n1 (stereo not drawn)
active: UO-31 renal -45.1% | MOLT-4 leukemia 9.78% | SR leukemia -8.59% | IGROV1 ovarian -40.4%
inactive: EKVX NSCLC 36.1% | SN12C renal 93.4% | TK-10 renal 107% | ACHN renal 37.7% | CAKI-1 renal 47.3% | A498 renal 82.2% | CCRF-CEM leukemia 14.5% | RPMI-8226 leukemia 18% | OVCAR-8 ovarian 66.6% | OVCAR-5 ovarian 103% | OVCAR-4 ovarian 82.1% | SK-OV-3 ovarian 105% | HS 578T breast 88.7% | NCI/ADR-RES ovarian 105%

CCN1C(=O)N(CC)C2SC(N/N=C/c3ccc(F)cc3)=NC21 (stereo not drawn)
active: A498 renal -22.4% | OVCAR-8 ovarian 2.03% | NCI/ADR-RES ovarian 0.946%
inactive: SK-MEL-2 melanoma 17.2% | SN12C renal 33.6% | UO-31 renal 50.3% | TK-10 renal 88.3% | ACHN renal 37.3% | CAKI-1 renal 31.7% | CCRF-CEM leukemia 23.2% | MOLT-4 leukemia 23.8% | SR leukemia 19.4% | OVCAR-5 ovarian 48.4% | OVCAR-4 ovarian 67.2% | SK-OV-3 ovarian 36.6% | IGROV1 ovarian 25.1% | HS 578T breast 11.9%

C=C(C)C(=O)O[C@H]1C[C@@]2(C)OC(=CC2=O)/C(C)=C\[C@H]2OC(=O)C(=C)[C@H]12
active: SK-MEL-2 melanoma -28% | UO-31 renal -88.9% | TK-10 renal -76.3% | ACHN renal -11.7% | CAKI-1 renal 5.49% | CCRF-CEM leukemia -31.8% | MOLT-4 leukemia -4.17% | SR leukemia -19.6% | RPMI-8226 leukemia -15.3% | OVCAR-8 ovarian 4.8% | OVCAR-5 ovarian -56.4% | IGROV1 ovarian 7.34%
inactive: EKVX NSCLC 21.1% | A498 renal 21% | OVCAR-4 ovarian 36.1% | SK-OV-3 ovarian 77% | HS 578T breast 21.9%

O=c1[nH]c2cc(Cl)ccc2n1C1CCN(c2ccc3nnc(Cl)n3n2)CC1
inactive: SK-MEL-2 melanoma 93.1% | SN12C renal 95.3% | TK-10 renal 92.9% | ACHN renal 88.2% | CAKI-1 renal 78.6% | A498 renal 61.5% | CCRF-CEM leukemia 89% | MOLT-4 leukemia 101% | SR leukemia 81.8% | RPMI-8226 leukemia 90.9% | OVCAR-8 ovarian 93.4% | OVCAR-5 ovarian 95.5% | OVCAR-4 ovarian 88.7% | SK-OV-3 ovarian 77.5% | IGROV1 ovarian 96.6% | HS 578T breast 87.7% | NCI/ADR-RES ovarian 99.9%
active: UO-31 renal -30.9%

CCOC(=O)/C(F)=C/C1CC1CCc1cccc(C(F)(F)F)c1 (stereo not drawn)
inactive: EKVX NSCLC 101% | SN12C renal 104% | UO-31 renal 90.4% | TK-10 renal 99.5% | ACHN renal 100% | CAKI-1 renal 89.4% | A498 renal 93.7% | CCRF-CEM leukemia 110% | MOLT-4 leukemia 104% | SR leukemia 106% | RPMI-8226 leukemia 102% | OVCAR-8 ovarian 104% | OVCAR-5 ovarian 100% | OVCAR-4 ovarian 107% | SK-OV-3 ovarian 99.8% | IGROV1 ovarian 113% | HS 578T breast 103% | NCI/ADR-RES ovarian 106%

C=C(C)C(=O)O[C@H]1C[C@@]2(C)OC(=CC2=O)/C(CO)=C\[C@H]2OC(=O)C(=C)[C@H]12
inactive: OVCAR-4 ovarian 17.4% | SK-OV-3 ovarian 81.6% | HS 578T breast 17.2% | NCI/ADR-RES ovarian 11.6%
active: SK-MEL-2 melanoma -23.7% | EKVX NSCLC -5.67% | UO-31 renal -90.1% | TK-10 renal -88.1% | ACHN renal -42.1% | CAKI-1 renal -75.1% | A498 renal -3.55% | CCRF-CEM leukemia -44% | MOLT-4 leukemia -28% | SR leukemia -38.5% | RPMI-8226 leukemia -25.6% | OVCAR-8 ovarian 8.5% | OVCAR-5 ovarian -56.5% | OVCAR-3 ovarian -93.6%

NC(N)=NS(=O)(=O)c1ccc(N=NC2C(=O)NN(c3ccccc3)C2=O)cc1 (stereo not drawn)
inactive: EKVX NSCLC 110% | SN12C renal 101% | UO-31 renal 82.9% | TK-10 renal 106% | ACHN renal 95.9% | CAKI-1 renal 87.7% | A498 renal 98.2% | CCRF-CEM leukemia 116% | MOLT-4 leukemia 106% | SR leukemia 109% | RPMI-8226 leukemia 98.8% | OVCAR-8 ovarian 104% | OVCAR-5 ovarian 101% | OVCAR-4 ovarian 104% | SK-OV-3 ovarian 112% | IGROV1 ovarian 103% | HS 578T breast 89% | NCI/ADR-RES ovarian 99.9%

O=C(Nc1cc(Cl)cc(Cl)c1)Nc1ccc2oc(=O)ccc2c1
active: SN12C renal 4.07% | UO-31 renal 3.75% | ACHN renal 4.26% | CAKI-1 renal 7.57% | A498 renal -8.24% | SR leukemia 3.42% | RPMI-8226 leukemia 1.84%
inactive: EKVX NSCLC 17% | TK-10 renal 18.6% | CCRF-CEM leukemia 24.9% | MOLT-4 leukemia 12.4% | OVCAR-8 ovarian 12.5% | OVCAR-5 ovarian 36.4% | OVCAR-4 ovarian 19.5% | SK-OV-3 ovarian 25.7% | IGROV1 ovarian 26.4% | HS 578T breast 39.4% | NCI/ADR-RES ovarian 10.9%

Cn1nc(Nc2ccccc2)c(C(=O)NN)c1N
inactive: SK-MEL-2 melanoma 103% | SN12C renal 97.3% | UO-31 renal 81.5% | TK-10 renal 118% | ACHN renal 97.4% | CAKI-1 renal 94.1% | A498 renal 97.2% | CCRF-CEM leukemia 91.1% | MOLT-4 leukemia 104% | SR leukemia 107% | RPMI-8226 leukemia 106% | OVCAR-8 ovarian 97.5% | OVCAR-5 ovarian 102% | OVCAR-4 ovarian 99.9% | SK-OV-3 ovarian 103% | IGROV1 ovarian 95.4% | HS 578T breast 99.7% | NCI/ADR-RES ovarian 93.9%

Cc1csc(Nc2cccc(Nc3nc(C)cs3)c2)n1
inactive: EKVX NSCLC 61.4% | SN12C renal 88.2% | UO-31 renal 67.1% | TK-10 renal 101% | ACHN renal 75.4% | CAKI-1 renal 78.1% | A498 renal 47.3% | CCRF-CEM leukemia 89% | MOLT-4 leukemia 70.8% | SR leukemia 63.9% | RPMI-8226 leukemia 62.3% | OVCAR-8 ovarian 82.7% | OVCAR-5 ovarian 92% | OVCAR-4 ovarian 66.8% | SK-OV-3 ovarian 98.7% | IGROV1 ovarian 76.6% | HS 578T breast 85.3% | NCI/ADR-RES ovarian 66.9%

O=C1/C(=C/c2ccc([N+](=O)[O-])cc2)SC(=Nc2ccccc2)N1Nc1ccccc1
inactive: EKVX NSCLC 70.9% | SN12C renal 29.5% | UO-31 renal 37.1% | TK-10 renal 89.1% | ACHN renal 53% | CAKI-1 renal 38.6% | A498 renal 28.2% | CCRF-CEM leukemia 24% | RPMI-8226 leukemia 42.7% | OVCAR-8 ovarian 50% | OVCAR-5 ovarian 75.8% | OVCAR-4 ovarian 52.9% | SK-OV-3 ovarian 102% | IGROV1 ovarian 61.9% | HS 578T breast 79.1% | NCI/ADR-RES ovarian 45.8%
active: MOLT-4 leukemia 3.98% | SR leukemia 0.29%

CCN1C(=O)N(CC)C2SC(N/N=C/c3ccccc3F)=NC21 (stereo not drawn)
active: A498 renal -22.1% | OVCAR-8 ovarian 3.86% | NCI/ADR-RES ovarian 5.59%
inactive: SK-MEL-2 melanoma 12% | SN12C renal 34.6% | UO-31 renal 50.2% | TK-10 renal 87.7% | ACHN renal 34.4% | CAKI-1 renal 31.3% | CCRF-CEM leukemia 20% | MOLT-4 leukemia 15.5% | SR leukemia 18.7% | RPMI-8226 leukemia 20.3% | OVCAR-5 ovarian 47.5% | OVCAR-4 ovarian 68.4% | SK-OV-3 ovarian 30.4% | IGROV1 ovarian 28.3% | HS 578T breast 11.9%

CCN1C(=O)N(CC)C2SC(N/N=C/c3ccccc3)=NC21 (stereo not drawn)
active: SK-MEL-2 melanoma 9.45% | A498 renal -19.2% | OVCAR-8 ovarian 8.59% | NCI/ADR-RES ovarian 3.93%
inactive: SN12C renal 34.4% | UO-31 renal 54.6% | TK-10 renal 81.3% | ACHN renal 36% | CAKI-1 renal 40.1% | CCRF-CEM leukemia 16.7% | MOLT-4 leukemia 21.4% | SR leukemia 18.6% | RPMI-8226 leukemia 21.2% | OVCAR-5 ovarian 51.6% | OVCAR-4 ovarian 71.6% | SK-OV-3 ovarian 38.3% | IGROV1 ovarian 28% | HS 578T breast 15.8%
